A selection: hits, their analogues and other compounds. The true share with any hit is near 19%.
ELG1 repair inh: ELG1-dependent DNA repair inhibition; 2.3% of 330,000 active; AID 504467; HEK293T ELG1-luciferase reporter, luminescence, 16 h; DNA damage induced by 5-fluorouridine; Potency, µM (highest dose often 46.1 µM), most hits filed as inhibitors; further: nearly all actives have a fitted effect of over 55% in size
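Overnight (16 hr) co-exposure of 2,000 cells/well to 5-fluorouridine and compound at 37 °C preceded detection. Luciferase was quantified via ONE-Glo luminescence; loss of signal denotes inhibition.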
TDP1 cell CPT: DT40-hTDP1 cell growth loss with CPT | 12% of 420,000 active | Potency, µM (titrated, usually from 46.2 µM), usual class: inhibitors | chicken DT40 Tdp1-/-;hTDP1 cells + 20 nM CPT, ATP luminescence, 48 h; further: nearly all actives have a fitted effect of over 55% in size
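Chicken DT40 Tdp1-/- cells complemented with human TDP1, 400 cells/well, exposed to compounds plus 20 nM camptothecin for at least 48 h at 37 C; viability read as ATP content by CellTiter-Glo luminescence.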
IL1B secr inh: inhibitors of inflammasome signaling (IL-1 beta secretion). activity change, % at 57.5 µM. AID 743279. THP-1 LPS/ATP IL-1B secretion, AlphaLISA, 16 h; stronger effect = lower value. 4.7% of 360,000 active; in the data active means activity change below about -50%; inconclusive means mostly about -30% to -49%
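Secreted IL-1B measured by AlphaLISA bead assay after 16 h compound exposure of THP-1 cells; compounds (final up to 57.5 uM) added 1 h before LPS (250 ng/mL) and ATP (1.25 mM) stimulation; lower signal means less secretion.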
HT1080 IDH1KD tx: HT-1080 IDH1 knockdown cell toxicity (counter line); HT-1080 IDH1 knockdown viability, ATP luminescence, 48 h; Potency, µM (doses to about 46.1 µM), actives largely listed as cytotoxic; 2% of 360,000 active
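Using the IDH1-knockdown HT-1080 line run in the same batch and compound series as the NT line, viability after 48 h at 37 °C was determined by CellTiter-Glo luminescence and expressed as % activity.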
TDP1 cell noCPT: qHTS for Inhibitors of human tyrosyl-DNA phosphodiesterase 1 (TDP1): qHTS in cells in absence of CPT; DT40 Tdp1-/- hTDP1 cells, no CPT, ATP luminescence, 48 h; Potency, µM (doses to about 46.2 µM), most hits filed as inhibitors; 15% of 420,000 active; AID 686978, 2013; further: nearly all actives have a fitted effect of over 55% in size
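Cells were dispensed at 400 per well, compounds added by pin tool, plates incubated ≥48 hr at 37 °C, then CellTiter-Glo added for 30 min at room temperature before luminescence reading. Line: DT40 Tdp1-/- complemented with hTDP1; camptothecin omitted.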
HT1080-NT tox: kills 2HG-producing HT-1080-NT fibrosarcoma cells. Potency, µM (top dose mostly 46.1 µM), most hits filed as cytotoxic. HT-1080-NT fibrosarcoma viability, CellTiter-Glo ATP luminescence, 48 h. 1.6% of 360,000 active. AID 686970;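 further: NT is the 2HG producing partner of a matched IDH1 knockdown line; nearly all actives have a fitted effect of over 55% in size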
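HT-1080-NT; 750 cells/well; 5% FBS RPMI; 48 h compound, 37 degrees C; CellTiter-Glo luminescence; curve fitting and curve-class assignment.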
Large screens that a line does not name were inactive. Unless noted, the call rests on the fitted dose curve; in most records, active means well fitted curve in the direction sought with a large enough effect; inconclusive means small, poorly fitted or top-dose-only effect, or another doubt; inactive means no such curve, though single readings can be large; an effect the other way counts as inactive or inconclusive.

O=C(/C=C/c1ccc(OCCCF)cc1)Nc1ccnc(-c2cccnc2)n1	ELG1 repair inh 7.3µM, TDP1 cell CPT inconclusive, TDP1 cell noCPT inconclusive
Cc1ccc(S(=O)(=O)N2C[C@@H]3[C@H]4CC[C@H](C4)[C@@H]3[C@@H](C)[C@@H]2c2ccn([Si](C(C)C)(C(C)C)C(C)C)c2)cc1	TDP1 cell CPT inconclusive, TDP1 cell noCPT 23µM
Cc1ccc(C)c(NC(=S)c2ccccn2)c1	ELG1 repair inh inconclusive, TDP1 cell CPT 18µM, IL1B secr inh -101, TDP1 cell noCPT 18µM
CC1=CC(C)(C)n2c(O)c(C3=NC(=S)NC3=O)c3cc(OC(=O)c4cccc5ccccc45)cc1c32	TDP1 cell CPT inconclusive, HT1080 IDH1KD tx inconclusive, TDP1 cell noCPT 23µM
CCc1c(C)c2ccccc2[nH]c1=O	TDP1 cell noCPT inconclusive (no result: ELG1 repair inh, IL1B secr inh, HT1080 IDH1KD tx, HT1080-NT tox)
CN(Cc1ccccc1)c1nc(-c2cccc([N+](=O)[O-])c2)nc2ccccc12	ELG1 repair inh inconclusive, TDP1 cell CPT 18.4µM, TDP1 cell noCPT 18.4µM
CCCS(=O)(=O)c1nc(S(=O)(=O)c2ccc(C)cc2)c(N2CCOCC2)s1	TDP1 cell CPT inconclusive, IL1B secr inh -74, TDP1 cell noCPT inconclusive
Cc1ccc(CN(Cc2ccccn2)C(=O)Nc2ccc(C)c(C)c2)cc1	TDP1 cell CPT inconclusive, IL1B secr inh -58, HT1080 IDH1KD tx inconclusive, TDP1 cell noCPT inconclusive
c1ccc([C@H]2CNCCN2CCc2cccc3ccccc23)cc1	TDP1 cell CPT inconclusive, TDP1 cell noCPT 21µM, HT1080-NT tox inconclusive
O=C(Nc1ccc2c(c1)OCO2)c1cc(-c2cccc(O)c2)on1	HT1080 IDH1KD tx 12µM, HT1080-NT tox 23µM
C[C@]12CCC3c4ccc(O)cc4CCC3C1CCC2=O (stereo partly specified)	none (no result: ELG1 repair inh, IL1B secr inh, HT1080 IDH1KD tx, HT1080-NT tox)
Cc1cccc(-c2cc(C(=O)Nc3c(C)n(C)n(-c4ccccc4)c3=O)c3ccccc3n2)c1	ELG1 repair inh inconclusive, TDP1 cell CPT 26µM, TDP1 cell noCPT 15µM
Cc1cc(C(F)(F)F)c(C#N)c(SCC(=O)Nc2nc3ccccc3s2)n1	ELG1 repair inh inconclusive, TDP1 cell CPT inconclusive, HT1080 IDH1KD tx 18µM, TDP1 cell noCPT 18µM, HT1080-NT tox inconclusive
COc1ccccc1C(=O)C1CCCN(Cc2cccc3nccnc23)C1 (stereo unspecified)	none
Cc1ccc(-c2nnc3sc(C4COc5ccccc5O4)nn23)cc1 (stereo unspecified)	TDP1 cell CPT inconclusive, TDP1 cell noCPT 23µM
COc1ccc(NC(=O)c2c(NCc3ccc(OC)c(OC)c3OC)sc3c2CCC3)c(OC)c1	TDP1 cell CPT 13µM, TDP1 cell noCPT 15µM (no result: ELG1 repair inh, IL1B secr inh, HT1080 IDH1KD tx, HT1080-NT tox)
CCN1/C(=C/C(=O)c2ccco2)Sc2ccccc21	ELG1 repair inh inconclusive
C=CCNC(=O)c1onc(CSc2cccc(C)c2)c1C(=O)O	none
COc1cc(=O)n2c(c1C(=O)N(C)Cc1nonc1C)CCN(Cc1cccc(Cl)c1)CC2	none (no result: ELG1 repair inh, IL1B secr inh, HT1080 IDH1KD tx, HT1080-NT tox)
CCS(=O)(=O)N1Cc2ccccc2CC1C(=O)Nc1nc(C)cs1 (stereo unspecified)	ELG1 repair inh inconclusive, TDP1 cell noCPT inconclusive
COc1cccc(OCc2nnc(SCC(=O)NCc3ccco3)n2CCc2ccccc2)c1	TDP1 cell CPT 16.4µM, TDP1 cell noCPT 23.1µM
COc1cccc(CNC(=O)c2ccc3c(c2)nc2n3CCCCC2)c1OC	TDP1 cell noCPT inconclusive (no result: ELG1 repair inh, IL1B secr inh, HT1080 IDH1KD tx, HT1080-NT tox)
CC(=O)c1ccc(NC(=O)CSc2n[nH]c(-c3cccnc3)n2)cc1	none
Oc1ccccc1C1N=C(c2ccccc2)NC(c2ccccc2)=N1	ELG1 repair inh inconclusive, IL1B secr inh -55
CC(C)COc1ccc(C(=O)CCN2CCCCC2)cc1	TDP1 cell CPT 5.17µM, HT1080 IDH1KD tx inconclusive, TDP1 cell noCPT 2.91µM, HT1080-NT tox 18.4µM
COc1ccc(C(CCNC(C)c2ccccc2)C(C)C)cc1 (stereo unspecified)	TDP1 cell CPT inconclusive, HT1080 IDH1KD tx inconclusive, TDP1 cell noCPT 16µM, HT1080-NT tox inconclusive (no result: IL1B secr inh)
CC(C)NS(=O)(=O)c1ccc(OCC(=O)N2CCCC2)cc1	none
CCNC(=O)c1cnc2sc(N3CCCCCC3)nn2c1=O	none (no result: ELG1 repair inh, IL1B secr inh, HT1080 IDH1KD tx, HT1080-NT tox)
O=C(NC(NC(=O)c1ccccc1)c1cccc([N+](=O)[O-])c1)c1ccccc1	ELG1 repair inh inconclusive
C=CCNc1nc(-c2ccccc2)c(C(=O)OCC)cc1C#N	ELG1 repair inh inconclusive, TDP1 cell CPT inconclusive, HT1080 IDH1KD tx inconclusive, TDP1 cell noCPT 10µM, HT1080-NT tox inconclusive
CCC(=O)c1ccc(OCC(=O)Nc2ccccc2N2CCOCC2)cc1	ELG1 repair inh inconclusive, TDP1 cell CPT inconclusive, TDP1 cell noCPT inconclusive
N#C[C@H](Cc1ccc(O)cc1)c1ccc(O)cc1	TDP1 cell noCPT inconclusive (no result: ELG1 repair inh, IL1B secr inh, HT1080 IDH1KD tx, HT1080-NT tox)
CC(c1ccc(F)cc1)n1c(Cn2ncc3ccccc3c2=O)n[nH]c1=S (stereo unspecified)	TDP1 cell noCPT inconclusive
Cc1ccc([C@@H]2C[C@H]3[C@@H](CN2S(=O)(=O)c2ccc(C)cc2)C(=O)C[C@@H](c2ccccc2)N3S(=O)(=O)c2ccc(C)cc2)cc1	none (no result: ELG1 repair inh)
CC(=O)C1=C(O)C=C2Oc3c(C(C)=O)c(O)c(C)c(O)c3[C@]2(C)C1=O	none (no result: ELG1 repair inh, IL1B secr inh, HT1080 IDH1KD tx, HT1080-NT tox)
O=C(Cc1cccc(C(F)(F)F)c1)Nc1ccccc1	TDP1 cell CPT inconclusive, TDP1 cell noCPT inconclusive
COC(=O)[C@@H](c1ccccc1)N(C)S(=O)(=O)c1cccc(S(=O)(=O)N(C)[C@@H](C(=O)OC)c2ccccc2)c1	TDP1 cell CPT 5.8µM, TDP1 cell noCPT 3.66µM
COc1ccc(C)cc1NC(=O)CCCN1C(=O)CN(C)C1=O	none
c1ccc(CNc2nc(NCc3cccs3)nc3ccsc23)cc1	TDP1 cell CPT 18µM, IL1B secr inh -57, HT1080 IDH1KD tx inconclusive, TDP1 cell noCPT 12µM, HT1080-NT tox inconclusive (no result: ELG1 repair inh)
COc1ccc(CNC(=O)c2cccc3c(-c4ccc(F)c(F)c4)coc23)cc1OC	TDP1 cell CPT 21µM, HT1080 IDH1KD tx 16µM, TDP1 cell noCPT 12µM, HT1080-NT tox inconclusive (no result: ELG1 repair inh)
